Reference: PubChem BioAssay (Tox21)
Records with an inconclusive call do not appear. Activity calls are given as the source filed them. Unless noted, the call rests on the fitted dose curve.

Columns and labels:
[1] = Nuclear factor erythroid 2-related factor 2/antioxidant responsive element (Nrf2/ARE) small molecule agonists: qHTS cell viability counter screen in human keratinocytes (AID 1919968; active means well fitted curve in the direction sought with a large enough effect in the repeat runs; an effect the other way counts as inactive or inconclusive; further: nearly all actives have a fitted effect of over 55% in size)
Method in brief: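 Fluorescence read-out from CellTiter-Fluor after 1 h at 37 C. Wells held HaCaT-derived ARE-luciferase reporter cells (1,500/well) treated 23 h with DMSO-dissolved compounds. Run in the same wells as the luciferase agonist read.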

[2] = Nuclear factor erythroid 2-related factor 2/antioxidant responsive element (Nrf2/ARE) small molecule agonists: luciferase reporter gene qHTS assay in human keratinocytes (AID 1919969); further: nearly all actives have a fitted effect of over 35% in size
[3] = target: Gonadotropin-releasing hormone receptor (Homo sapiens) (UniProt P30968); assay: Human gonadotropin-releasing hormone receptor (GnRHR) small molecule agonists, calcium flux assay in GnRHR-HEK293 cells (AID 1920063); further: nearly all actives have a fitted effect of over 35% in size
Method in brief: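 Calcium-dye fluorescence, Ex/Em=480/540, recorded every 1 sec over 3 min after compound addition to GnRHR-HEK293 cells. Cells had been seeded 18 hours earlier and dye-loaded for 1 hour at 37 C. Fifteen concentrations, triplicates.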

[4] = target: KiSS-1 receptor (Homo sapiens) (UniProt Q969F8); assay: Human kisspeptin (KISS1R) small molecule agonists, calcium flux assay in KISS1R-HEK293 cells (AID 1920064; active means well fitted curve in the direction sought with a large enough effect in the repeat runs; an effect the other way counts as inactive or inconclusive)
Method in brief: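 Calcium flux read-out: kinetic fluorescence at Ex/Em=480/540, 1 s intervals over 3 min, after pin-tool compound addition to dye-loaded KISS1R-HEK293 cells. Fifteen concentrations, triplicates.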

[5] = G protein-coupled receptor (GPCR) small molecule agonists, calcium flux assay: HEK293 wild type cell line counter screen (AID 1920065)
Method in brief: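 Agonist mode; 18 h seeding at 37 C, 1 h dye load at 37 C; compounds pinned from DMSO, ATP as positive control; kinetic fluorescence 480/540 nm, 3 min, 1 s reads; 15 concentrations, triplicate.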

[6] = p53 small molecule agonists, cell-based qHTS assay with human liver microsomes (AID 1963577)
Method in brief: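 Compounds act here after metabolic activation: human liver microsomes and NADPH, both at 0.5 mg/mL final, were co-added to p53RE-bla cells. Incubation ran 16 h at 37 C, followed by LiveBLAzer detection.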

[7] = p53 small molecule agonists, cell-based qHTS assay with rat liver microsomes (AID 1963578)
Method in brief: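 Read-out is beta-lactamase reporter fluorescence (LiveBLAzer, 2 h, room temperature, dark) in p53RE-bla cells treated 16 h at 37 C with compound, rat liver microsomes and NADPH, both 0.5 mg/mL final.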

[8] = p53 small molecule agonists, cell-based qHTS assay with human liver microsomes: qHTS cell viability counter screen (AID 1963579); further: nearly all actives have a fitted effect of over 45% in size
Method in brief: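 Cells carrying the p53 response-element beta-lactamase reporter are treated for 16 h at 37 C with test compounds in the presence of human liver microsomes and NADPH (both 0.5 mg/mL final); ATP-based CellTiter-Glo luminescence then reports viability.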

[9] = p53 small molecule agonists, cell-based qHTS assay with rat liver microsomes: qHTS cell viability counter screen (AID 1963580); further: nearly all actives have a fitted effect of over 45% in size
Method in brief: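 Luminescent ATP readout (CellTiter-Glo, 30 min at room temperature) reports viability of p53RE-bla HCT-116 cells after 16 h at 37 C with test compounds under metabolic activation by rat liver microsomes and NADPH at 0.5 mg/mL final each.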

[10] = p53 small molecule agonists, cell-based qHTS assay: qHTS cell viability counter screen (AID 1963581); further: nearly all actives have a fitted effect of over 45% in size
Method in brief: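 Cytotoxicity read-out: ATP-based luminescence (CellTiter-Glo, 30 min RT) measured in the same wells as the p53 reporter assay, HCT-116 p53RE-bla cells, 16 h compound exposure at 37 C.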

[11] = p53 small molecule agonists, cell-based qHTS assay (AID 1963582; active means well fitted activation curve with a large enough effect in the signal ratio in the repeat runs, not every such curve was filed as active; the % refers to the signal ratio)
Method in brief: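 Fluorescence intensity read-out of a beta-lactamase reporter under a p53 response element. Cells were exposed to DMSO-dissolved compounds for 16 h at 37 C, then developed with FRET substrate for 2 h at RT.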

[12] = target: 5-hydroxytryptamine receptor 2A (Homo sapiens) (UniProt P28223); assay: 5-hydroxytryptamine receptor 2A (HTR2A) small molecule antagonists, cell-based qHTS assay (AID 1963586); further: nearly all actives have a fitted effect of over 45% in size
Method in brief: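 CHO cells stably expressing human HTR2A were plated for 18 h at 37 C, then loaded with calcium dye for 1 h. Compounds were preincubated 5 min at room temperature before DOI (4 nM solution) was added. Kinetic fluorescence was read for 3 min.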

[13] = target: 5-hydroxytryptamine receptor 2A (Homo sapiens) (UniProt P28223); assay: 5-hydroxytryptamine receptor 2A (HTR2A) small molecule agonists, cell-based qHTS assay (AID 1963587); further: nearly all actives have a fitted effect of over 30% in size
Method in brief: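 HTR2A-CHO cells, plated 18 h at 37 C/5% CO2, dye-loaded 1 h at 37 C; compounds in DMSO added by pin tool (agonist mode). Intracellular calcium flux read as kinetic fluorescence on FDSS over 2 min at 1 s intervals.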

[14] = target: Muscarinic acetylcholine receptor M1 (Homo sapiens) (UniProt P11229); assay: Cholinergic receptor muscarinic 1 (CHRM1) small molecule antagonists, cell-based qHTS assay (AID 1963588); further: nearly all actives have a fitted effect of over 40% in size
Method in brief: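 Compounds were tested at 15 concentrations in three independent runs. Dye-loaded CHRM1-CHO cells were exposed 5 min at room temperature before stimulation by acetylcholine added at 50nM. Intracellular calcium was read kinetically on FDSS for 3 min.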

[15] = cAMP Responsive Elements (CRE) small molecule agonists, cell-based qHTS assay (AID 1963590)
Method in brief: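 Beta-lactamase reporter readout: LiveBLAzer B/G FRET substrate, 2 h at room temperature, added after 3 h compound treatment of CRE-bla HEK 293T cells at 37 C/5% CO2.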

[16] = cAMP Responsive Elements (CRE) small molecule antagonists, cell-based qHTS assay (AID 1963591; active means well fitted inhibition curve with a large enough effect in the signal ratio in the repeat runs, not every such curve was filed as active; the % refers to the signal ratio)
Method in brief: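 HEK293T CRE-bla; 18 h preincubation; compound pin-transfer; NKH477 0.25 uM final, 3 h, 37 C; LiveBLAzer FRET substrate 2 h RT.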

[17] = target: Beta-2 adrenergic receptor (Homo sapiens) (UniProt P07550); assay: Adrenergic beta2 receptor (ADRB2) small molecule antagonists, cell-based qHTS assay (AID 1963592); further: series mostly up to about 92 µM; nearly all actives have a fitted effect of over 50% in size
Method in brief: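 Assay format: CHO-ADRB2 cells, 18-20hr seeding at 37C/5% CO2, then compound plus 1nM isoproterenol agonist mix for 0.5hr RT. Homogeneous time-resolved fluorescence cAMP detection after 1hr, expressed as 665/615 nm ratio.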

[18] = target: D(2) dopamine receptor (Homo sapiens) (UniProt P14416); assay: Dopamine D2 receptor (DRD2) small molecule agonists, cell-based qHTS assay (AID 1963594); further: nearly all actives have a fitted effect of over 35% in size
Method in brief: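 HEK293 cells stably expressing DRD2 were cultured 24 h at 37 C, then given Ro20-1724 (0.1 mM final) and compounds for 10 min at room temperature. NKH477 (200nM) was then added for 30 min. cAMP was read by HTRF.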

[19] = target: D(2) dopamine receptor (Homo sapiens) (UniProt P14416); assay: Dopamine D2 receptor (DRD2) small molecule antagonists, cell-based qHTS assay (AID 1963595; active means well fitted inhibition curve with a large enough effect in the signal ratio in the repeat runs, with a control signal flat; the % refers to the signal ratio)
Method in brief: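 HTRF cAMP read-out at 665 and 620 nm emission (340 nm excitation). Antagonist mode: compounds were tested against 12 nM quinpirole in DRD2-HEK293 cells, with 200 nM NKH477 raising cAMP and 0.1 mM Ro20-1724 blocking its breakdown.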

[20] = target: Muscarinic acetylcholine receptor M1 (Homo sapiens) (UniProt P11229); assay: Cholinergic receptor muscarinic 1 (CHRM1) small molecule agonists, cell-based qHTS assay (AID 1963589); further: nearly all actives have a fitted effect of over 35% in size
Method in brief: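 Calcium flux read-out: kinetic fluorescence at 1 sec intervals after pin-tool compound addition to dye-loaded CHRM1-CHO cells (human M1). Agonist mode; 15 concentrations tested in triplicate independent runs.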

Measured: Potency

Chain of Muscarinic acetylcholine receptor M1 (Homo sapiens) (P11229 whole entry, looked up): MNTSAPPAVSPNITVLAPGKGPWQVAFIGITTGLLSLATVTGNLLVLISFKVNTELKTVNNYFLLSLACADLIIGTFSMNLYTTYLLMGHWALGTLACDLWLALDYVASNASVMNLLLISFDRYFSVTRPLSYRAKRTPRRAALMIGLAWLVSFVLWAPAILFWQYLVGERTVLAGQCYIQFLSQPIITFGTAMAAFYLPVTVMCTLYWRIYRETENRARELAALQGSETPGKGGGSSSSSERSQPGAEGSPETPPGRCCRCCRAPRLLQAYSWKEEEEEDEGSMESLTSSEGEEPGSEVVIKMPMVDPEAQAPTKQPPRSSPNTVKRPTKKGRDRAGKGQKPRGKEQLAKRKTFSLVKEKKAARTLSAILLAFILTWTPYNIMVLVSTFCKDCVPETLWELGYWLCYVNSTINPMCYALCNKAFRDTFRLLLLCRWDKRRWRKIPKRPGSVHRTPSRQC
Chain of Beta-2 adrenergic receptor (Homo sapiens) (P07550 whole entry, looked up): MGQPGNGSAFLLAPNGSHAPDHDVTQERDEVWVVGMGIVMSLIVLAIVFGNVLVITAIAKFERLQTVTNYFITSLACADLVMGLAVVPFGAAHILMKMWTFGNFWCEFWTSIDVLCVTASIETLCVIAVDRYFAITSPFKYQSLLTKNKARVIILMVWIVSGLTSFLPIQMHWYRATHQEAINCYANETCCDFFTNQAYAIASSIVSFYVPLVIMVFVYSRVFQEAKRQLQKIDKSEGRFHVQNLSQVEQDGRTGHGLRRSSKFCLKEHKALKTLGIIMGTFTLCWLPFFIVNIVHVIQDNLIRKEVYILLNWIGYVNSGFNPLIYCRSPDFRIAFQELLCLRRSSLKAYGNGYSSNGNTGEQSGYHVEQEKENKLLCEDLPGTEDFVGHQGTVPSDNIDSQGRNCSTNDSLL
Chain of 5-hydroxytryptamine receptor 2A (Homo sapiens) (P28223 whole entry, looked up): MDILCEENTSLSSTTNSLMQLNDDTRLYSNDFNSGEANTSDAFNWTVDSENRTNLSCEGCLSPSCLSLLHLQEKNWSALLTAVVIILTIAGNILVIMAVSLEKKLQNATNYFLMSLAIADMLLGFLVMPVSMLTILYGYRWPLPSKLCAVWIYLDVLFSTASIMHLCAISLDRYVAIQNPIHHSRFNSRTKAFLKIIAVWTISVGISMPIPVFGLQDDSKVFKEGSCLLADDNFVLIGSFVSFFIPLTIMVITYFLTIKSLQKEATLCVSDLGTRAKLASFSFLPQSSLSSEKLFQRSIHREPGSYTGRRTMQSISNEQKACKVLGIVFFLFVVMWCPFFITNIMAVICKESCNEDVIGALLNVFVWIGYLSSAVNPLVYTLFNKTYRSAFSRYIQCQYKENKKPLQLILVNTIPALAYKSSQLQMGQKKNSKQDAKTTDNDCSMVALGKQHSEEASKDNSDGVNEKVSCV
Chain of KiSS-1 receptor (Homo sapiens) (Q969F8 whole entry, looked up): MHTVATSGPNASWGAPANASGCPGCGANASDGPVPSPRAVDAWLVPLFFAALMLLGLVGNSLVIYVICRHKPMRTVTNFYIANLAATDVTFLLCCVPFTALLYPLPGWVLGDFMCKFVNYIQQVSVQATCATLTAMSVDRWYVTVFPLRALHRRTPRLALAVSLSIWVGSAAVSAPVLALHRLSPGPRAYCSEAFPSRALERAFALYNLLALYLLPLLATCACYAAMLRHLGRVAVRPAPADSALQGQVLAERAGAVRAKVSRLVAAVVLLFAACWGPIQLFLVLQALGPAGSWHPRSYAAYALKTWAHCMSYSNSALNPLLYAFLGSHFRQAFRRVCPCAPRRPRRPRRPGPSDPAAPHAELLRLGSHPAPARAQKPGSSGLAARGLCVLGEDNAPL
Chain of Gonadotropin-releasing hormone receptor (Homo sapiens) (P30968 whole entry, looked up): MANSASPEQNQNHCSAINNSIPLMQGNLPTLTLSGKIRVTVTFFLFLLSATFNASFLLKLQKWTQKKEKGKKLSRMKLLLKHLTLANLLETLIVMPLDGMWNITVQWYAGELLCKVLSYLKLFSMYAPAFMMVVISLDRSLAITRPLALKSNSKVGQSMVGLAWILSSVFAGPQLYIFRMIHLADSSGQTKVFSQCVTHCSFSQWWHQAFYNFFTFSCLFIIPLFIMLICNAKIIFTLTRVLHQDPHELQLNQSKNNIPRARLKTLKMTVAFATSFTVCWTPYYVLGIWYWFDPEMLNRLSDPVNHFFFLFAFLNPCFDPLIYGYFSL
Chain of D(2) dopamine receptor (Homo sapiens) (P14416 whole entry, looked up): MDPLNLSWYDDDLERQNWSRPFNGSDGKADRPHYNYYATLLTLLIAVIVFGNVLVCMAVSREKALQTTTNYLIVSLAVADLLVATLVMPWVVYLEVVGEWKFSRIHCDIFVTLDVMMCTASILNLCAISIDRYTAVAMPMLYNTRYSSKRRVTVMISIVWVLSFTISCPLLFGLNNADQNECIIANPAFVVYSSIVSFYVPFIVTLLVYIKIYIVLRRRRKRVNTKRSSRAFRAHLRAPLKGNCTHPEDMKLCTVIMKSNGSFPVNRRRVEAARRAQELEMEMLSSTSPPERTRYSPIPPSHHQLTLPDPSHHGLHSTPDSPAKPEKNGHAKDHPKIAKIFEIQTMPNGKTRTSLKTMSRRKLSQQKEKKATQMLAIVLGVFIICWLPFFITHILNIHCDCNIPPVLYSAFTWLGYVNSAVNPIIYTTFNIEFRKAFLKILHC

CCOC(=O)[C@H](C)O
not listed: [20]
inactive: all other assays above

Cc1c(F)cc2c(=O)c(C(=O)O)cn3c2c1CCC3C (stereo not given)
not listed: [15] | [16]
inactive: all other assays above

CC1CCc2c(N3CCC(O)CC3)c(F)cc3c(=O)c(C(=O)O)cn1c23 (stereo not given)
not listed: [15] | [16] | [19]
inactive: all other assays above

Cn1c(=O)cc(Oc2ccc(F)cc2F)c2cnc(NCC(C)(C)O)nc21
not listed: [15] | [16]
inactive: all other assays above

CS(=O)(=O)c1ccc([C@@H](C[C@H]2CCC(=O)C2)C(=O)Nc2cnccn2)cc1Cl
not listed: [15] | [16]
inactive: all other assays above

Cc1ccccc1CCO
not listed: [14] | [19]
inactive: all other assays above

C[C@]12CCC(=O)C=C1CC[C@@H]1[C@@H]2CC[C@@]2(C)[C@H]1CC[C@]2(O)C(=O)CO
not listed: [15] | [16] | [19]
inactive: all other assays above

CC(C)(C#N)Nc1nc(Cl)nc(NC2CC2)n1
not listed: [16] | [20]
inactive: all other assays above

CCCCS(=O)(=O)N[C@@H](Cc1ccc(OCCCCC2CCNCC2)cc1)C(=O)O
not listed: [18] | [20]
inactive: all other assays above

CC(C)(C)c1cc(CCC(=O)NCCCCCCNC(=O)CCc2cc(C(C)(C)C)c(O)c(C(C)(C)C)c2)cc(C(C)(C)C)c1O
not listed: [15] | [16]
inactive: all other assays above

CCCCC(=O)OCC(=O)[C@H]1[C@H](C)C[C@H]2[C@@H]3C[C@H](F)C4=CC(=O)C=C[C@]4(C)[C@@]3(F)[C@@H](O)C[C@@]21C
not listed: [15] | [20]
inactive: all other assays above

CCc1ccc(O)c(OC)c1
not listed: [17] | [19] | [20]
inactive: all other assays above

C[N+]1(C)CCCC(OC(=O)C(O)(c2ccccc2)c2ccccc2)C1 (stereo not given)
not listed: [14]
inactive: all other assays above

c1ccc(CNc2ncnc3nc[nH]c23)cc1
not listed: [17] | [19] | [20]
inactive: all other assays above
